Bioassay records as filed in PubChem BioAssay.
The list is not random: actives were taken first. Their share in the collection is about 5.7%.
AHR activator – AHR activators, primary screen, cell-based, luminescence, luciferase reporter, human | Aryl hydrocarbon receptor (Homo sapiens), P35869 | AHR-responsive luciferase reporter cells | activation, % at 5 µM | 320,000 tested, 2.5% active | AID 2796, 2010; in the data active means activation above about 47%;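 further: 0% = vehicle wells and 100% = reference agonist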
hgDAF12 agonist – H. glycines DAF-12 receptor agonists, primary screen, cell-based, luminescence, HEK293, GAL4 fusion, UAS-luciferase | activation, % at 6.8 µM | 370,000 tested, 1.8% active | HEK293 GAL4-hgDAF12 UAS-luciferase reporter, agonist luminescence; normalized to butyrate control;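 active means activation above a cutoff set at the mean of all screened compounds plus 3 SD, cut at about 10% in these data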;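 further: 0% = DMSO wells and 100% = sodium butyrate wells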
DAX1 inh-1 – DAX1 (NR0B1) inhibitors, primary screen, cell-based, HEK293, Gal4-DAX1, luciferase luminescence | Nuclear receptor subfamily 0 group B member 1 (Homo sapiens), P51843 | HEK293 Gal4-DAX1 luciferase reporter | inhibition, % at 6.75 µM | 340,000 tested, 0.99% active;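 active means inhibition above the mean over all tested compounds plus 3 SD, cut at about 4.2% in these data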;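 further: 0% = DAX1-transfected cells with DMSO and 100% = empty-vector control cells with DMSO; inhibition shows as a rise in luminescence from relieved DAX1 repression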
ssDAF-12 act – S. stercoralis DAF-12 nuclear receptor activators, primary screen, cell-based, luminescence, HEK293, GRIP1 co-expression, lit1-tk-luc; 370,000 tested, 1% active; HEK293 ssDAF-12/GRIP1 lit1-tk-luc reporter; % of 3 µM dafachronic acid response; activation, % at 6.8 µM;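 active means activation above the mean over all tested compounds plus 3 SD, cut at about 0.9% in these data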;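 further: 0% = DMSO-only wells and 100% = 3 µM delta7-dafachronic acid wells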
hcDAF-12 act – H. contortus DAF-12 nuclear receptor activators, primary screen, cell-based, luminescence, HEK293, lit1-tk-luc reporter; 370,000 tested, 1.4% active; HEK293 hcDAF-12 lit1-tk-luc reporter; 0% DMSO, 100% Δ7-dafachronic acid; AID 652067, 2013; activation, % at 6.8 µM;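 active means activation above the mean of all tested compounds plus 3 SD, cut at about 5.5% in these data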;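 further: 100% = response to 3 µM Δ7-dafachronic acid high control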
DAX1 inh-2 – DAX1 (NR0B1) inhibitors on StAR promoter, primary screen, cell-based, luminescence, SF-1 (NR5A1), full-length DAX-1; inhibition, % at 6.8 µM; 370,000 tested, 1.1% active; AID 652010, 2013; HEK293T StAR-luciferase reporter, SF-1/DAX-1 repression relief;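 active means inhibition above the mean over all tested compounds plus 3 SD, cut at about 3.6% in these data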;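 further: 0% = DAX-1 cells with DMSO and 100% = cells lacking DAX-1 with DMSO; higher inhibition means more luminescence from relief of DAX-1 repression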
DAX1 inh confirm – DAX1 (NR0B1) inhibitors relieving SF-1 repression, confirmation, cell-based, luminescence, HEK293T, full-length DAX-1, SF-1 activated StAR promoter. shares compounds with DAX1 inh-2. HEK293T StAR-promoter luciferase reporter, SF-1/DAX-1 repression. inhibition, % at 6.8 µM. 2,400 tested, 87% active. AID 652134, 2013;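 active means inhibition above the average of every tested compound plus 3 SD, cut at about 3.8% in these data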;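 further: 0% = DAX-1 cells with DMSO and 100% = no DAX-1 control cells with DMSO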
Target sequence (P51843 whole entry, looked up): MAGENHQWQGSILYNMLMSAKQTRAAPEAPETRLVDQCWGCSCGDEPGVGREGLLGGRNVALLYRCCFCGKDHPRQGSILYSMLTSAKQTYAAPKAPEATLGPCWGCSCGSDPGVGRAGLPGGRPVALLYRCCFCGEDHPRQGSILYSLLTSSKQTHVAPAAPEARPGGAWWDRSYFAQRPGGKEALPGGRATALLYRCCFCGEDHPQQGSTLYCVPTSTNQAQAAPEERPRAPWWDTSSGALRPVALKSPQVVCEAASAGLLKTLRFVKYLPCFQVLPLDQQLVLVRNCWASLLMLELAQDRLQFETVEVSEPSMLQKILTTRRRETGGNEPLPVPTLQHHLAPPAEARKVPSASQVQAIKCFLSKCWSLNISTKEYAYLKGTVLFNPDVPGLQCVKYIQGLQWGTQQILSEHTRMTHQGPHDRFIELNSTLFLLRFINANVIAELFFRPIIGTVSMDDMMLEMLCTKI
SF1 AF2mut Luc – StAR reporter signal changes without DAX1, counter-screen for DAX1 inhibitor project, cell-based, luminescence, AF-2 mutant SF-1, transactivation; shares compounds with DAX1 inh-2; HEK293 StAR-luciferase, SF-1 AF2 mutant; inhibition, % at 6.8 µM; 2,400 tested, 78% active; AID 652136, 2013;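 active means inhibition above the mean of all tested compounds plus 3 SD, cut at about 3% in these data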;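 further: 0% = DAX-1 transfected cells with DMSO and 100% = cells without DAX-1 with DMSO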
LXRb hcDAF ctr – LXR agonists, Gal4 luciferase reporter, confirmation, counter-screen for hcDAF-12 agonist project, cell-based, luminescence, HEK293, H. contortus campaign; 3,400 tested, under 10 active; shares compounds with hcDAF-12 act; activation, % at 6.8 µM; HEK293 Gal4-LXR tk-luc reporter, 24 h; normalized: DMSO 0%, positive control 100%;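 active means mean percent activation of the reporter above a cutoff set as the average over tested compounds plus their standard deviation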
hcDAF12 ag – H. contortus DAF-12 receptor agonists, confirmation, cell-based, luminescence, HEK293, lit1-tk-luc, triplicate | shares compounds with hcDAF-12 act | HEK293 hcDAF-12 lit1-tk-luc reporter; % of Δ7-dafachronic acid response | activation, % at 6.8 µM | 3,400 tested, 61% active;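 active means mean activation across triplicate tests above the threshold derived from the earlier primary screen, cut at about 5.5% in these data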;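 further: 0% = DMSO only wells and 100% = 3 µM Δ7-dafachronic acid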
Active calls of the source: *.

How did Cc1cc(C(=O)N/N=C/c2cccc([N+](=O)[O-])c2O)n[nH]1 do in these assays?
AHR activator: 21; hgDAF12 agonist: 1; DAX1 inh-1: -2; ssDAF-12 act: -1; hcDAF-12 act: -2; DAX1 inh-2: 0

What do the screens show for `N/C(=N\OC(=O)c1ccccc1Cl)c1ccccc1`?
AHR activator: 54*; hgDAF12 agonist: 18*; DAX1 inh-1: 2; ssDAF-12 act: 3.3*; hcDAF-12 act: 17*; DAX1 inh-2: 6.1*; DAX1 inh confirm: 19*; SF1 AF2mut Luc: 11*; LXRb hcDAF ctr: 3; hcDAF12 ag: 26*

How did c1ccc(-c2csc(Nc3ccc4c(c3)OCO4)n2)cc1 do in these assays?
hgDAF12 agonist: 21*; ssDAF-12 act: 2.6*; hcDAF-12 act: 17*; DAX1 inh-2: 22*; DAX1 inh confirm: 14*; SF1 AF2mut Luc: 7.8*; LXRb hcDAF ctr: 2; hcDAF12 ag: 17*

What do the screens show for `CCOc1ccc(NC(=O)CC2C(=O)N(c3ccc(OC)c(Cl)c3)C(=S)N2C2CC2)cc1` (stereo not given)?
AHR activator: -2; hgDAF12 agonist: 2; DAX1 inh-1: 0; ssDAF-12 act: -1; hcDAF-12 act: -1; DAX1 inh-2: -1

Results for O=C1CSC(=S)N1c1cccc(F)c1 ?
AHR activator: 3; hgDAF12 agonist: -2; DAX1 inh-1: 2; ssDAF-12 act: -2; hcDAF-12 act: 0; DAX1 inh-2: 0

How did COc1ccc(N=CC2=C(O)c3ccccc3C2=O)cc1 do in these assays?
AHR activator: 2; hgDAF12 agonist: 11*; DAX1 inh-1: -2; ssDAF-12 act: 1.1*; hcDAF-12 act: 13*; DAX1 inh-2: 6.0*; DAX1 inh confirm: 3; SF1 AF2mut Luc: -1; LXRb hcDAF ctr: 1; hcDAF12 ag: 6.1*

Results for Clc1ccccc1OCc1nc(-c2ccccn2)no1 ?
AHR activator: -4; hgDAF12 agonist: 11*; DAX1 inh-1: 1; ssDAF-12 act: 1; hcDAF-12 act: 6.6*; DAX1 inh-2: 5.7*; DAX1 inh confirm: 14*; SF1 AF2mut Luc: 6.6*; LXRb hcDAF ctr: 1; hcDAF12 ag: 7.8*

How did CC1CC(C)(C)NC(=S)O1 (stereo not given) do in these assays?
AHR activator: 1; hgDAF12 agonist: -1; DAX1 inh-1: 1; ssDAF-12 act: -1; hcDAF-12 act: -1; DAX1 inh-2: 0

How did O=C(NCCc1cccc(Cl)c1)c1cccs1 do in these assays?
AHR activator: 2; hgDAF12 agonist: 11*; DAX1 inh-1: 0; ssDAF-12 act: -2; hcDAF-12 act: 4; DAX1 inh-2: 4.5*; DAX1 inh confirm: 6.6*; SF1 AF2mut Luc: 3.8*

What do the screens show for `O=C1C(C=Nc2ccccc2O)=C(O)c2ccccc21`?
AHR activator: 43; hgDAF12 agonist: 16*; DAX1 inh-1: 0; ssDAF-12 act: 2.0*; hcDAF-12 act: 20*; DAX1 inh-2: 5.9*; DAX1 inh confirm: 12*; SF1 AF2mut Luc: 5.1*; LXRb hcDAF ctr: 2; hcDAF12 ag: 19*

How did CN(CC(=O)Nc1ccc(F)cc1)C(=O)COC(=O)c1cccc(N(C)C)c1 do in these assays?
AHR activator: 13; hgDAF12 agonist: 7; DAX1 inh-1: 1; ssDAF-12 act: 1; hcDAF-12 act: 4; DAX1 inh-2: 4

Results for O=C(O)c1ccc(N/N=C/c2ccc(-c3ccccc3)cc2)cc1 ?
hgDAF12 agonist: 13*; DAX1 inh-1: 5.5*; ssDAF-12 act: 1.3*; hcDAF-12 act: 7.6*; DAX1 inh-2: 7.7*; DAX1 inh confirm: 19*; SF1 AF2mut Luc: 8.5*; LXRb hcDAF ctr: 1; hcDAF12 ag: 6.2*

How did COc1ccc2nc(/N=C\N(C)C)sc2c1 do in these assays?
AHR activator: 36; hgDAF12 agonist: 3; DAX1 inh-1: 1; ssDAF-12 act: 0; hcDAF-12 act: 4; DAX1 inh-2: 1

What do the screens show for `COC(=O)c1cc2c(c3c4cc(C)ccc4n(S(=O)(=O)c4cccc(C)c4)c13)C(=O)N(Cc1ccc(N(C)C)cc1)C2`?
hgDAF12 agonist: 4; ssDAF-12 act: -1; hcDAF-12 act: 0; DAX1 inh-2: -1

How did N/C(=N\OC(=O)/C=C/c1ccccc1Cl)c1ccccn1 do in these assays?
AHR activator: -9; hgDAF12 agonist: 8; DAX1 inh-1: -3; ssDAF-12 act: 0; hcDAF-12 act: 7.0*; DAX1 inh-2: 6.2*; DAX1 inh confirm: 18*; SF1 AF2mut Luc: 6.1*; LXRb hcDAF ctr: 2; hcDAF12 ag: 8.5*

Results for CCCn1c2ccccc2c2cnn(CC(=O)NCCCN3C(C)CCCC3C)c(=O)c21 (stereo not given) ?
AHR activator: 1; hgDAF12 agonist: 2; DAX1 inh-1: -1; ssDAF-12 act: -1; hcDAF-12 act: 0; DAX1 inh-2: 5.6*; DAX1 inh confirm: -1; SF1 AF2mut Luc: -1
